Assay results reported in PubChem BioAssay AID1508600 (Functional Genomics Laboratory (NCATS/FGL), 2020).
Among all 53,000 sequences or so, about 3,700 (7%) were called active.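 Rule for the calls: active = gene knockdowns whose robust z-score for IL-1 alpha signal is at least 2 or at most -2, so actives lie on both sides; inactive = the rest.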 Many of the other results were omitted from the sample, so actives are more common in it than they were.

assay: Components of the Cytosolic LPS Sensing Pathway: Gene Identification via Genome-wide siRNA Screen; conditions: RAW264.7 macrophages, IL-1a HTRF, actives lie on both sides, screened at 100 nM (by protocol), cells primed 5 h with Pam3CSK4 first;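 note: robust z of the log signal after scaling to non-targeting control siRNA wells of the plate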
In short: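 IL-1a HTRF of supernatants after 24 hour LipidA transfection of Pam3CSK4-primed (5 hours) RAW264.7 cells, 48h post-siRNA transfection (100 nM). Scores: percent of plate negative-control median, then log-based robust z-score.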

Sequence	z-score
GGAUCUGGAGAAGAUGAUGTT against Ret	-0.822 (inactive)
CCACCUUGUUGAGUGGCACTT against Smarcd3	-0.177 (inactive)
GGAUGCUAGACUAAUACUATT against Slc25a32	1.3 (inactive)
GGACUUCAGUUACAACCGGTT against Nr1h3	-0.174 (inactive)
GGAUACACUGUUUGAAUGUTT against Cks1b	0.00229 (inactive)
GGACCAGGUUUGUUUUUUATT against Stom	1.03 (inactive)
GCAUUUAAAAUACACGGUGTT against Arg1	0.264 (inactive)
GGCUAUGCACUACUCAUUGTT against Galk1	-0.607 (inactive)
GGGUUGGUAUAGCUUUCAGTT against Zfp619	-0.948 (inactive)
GGUACCAAUUGAAGAUAUATT against Ncoa7	2.2 (active)
CCAUUAUGGACAAUAAGAGTT against Rnf8	0.396 (inactive)
GGUGAUGCGAUCUUCUUUATT against Anxa10	1.76 (inactive)
GGAAGAAUGUGAUGACUCATT against Zfp11	-0.471 (inactive)
GGUGGAACAGUGGAAUUCGTT against Grhpr	2.41 (active)
GGUGAUAAAGCCAAGCAAATT against Vps4b	-0.48 (inactive)
CCUGAUAUUCCAUCCUGAATT against Acad10	-0.626 (inactive)
GGGUAACUAUUGGACUAACTT against Gabrq	-0.262 (inactive)
CGGUGAAAGACUUCAGUAUTT against Ppfibp1	0.578 (inactive)
GCUGAUAAAUCUGAACUACTT against Dhrs7	1.15 (inactive)
GGAGGGCAGAUCUACGAUGTT against Aars	0.182 (inactive)
CGACGAACCUGAGUAUAUUTT against Canx	-0.0578 (inactive)
GCAUUGGACUCAUAAUUUUTT against Aadat	0.0399 (inactive)

Sequence	z-score
GGAUGCUGAUUUAAAGACUTT against Rai14	1.69 (inactive)
CCUGGAUGCAUGGUUAUUATT against Cyp2ab1	2.69 (active)
CCUCUACAUCCAGGAAUGATT against Map4k1	-0.546 (inactive)
CGGCAGUCGUGAGACAUAUTT against Camk1d	-1.01 (inactive)
GGCUGUAAUGAGGACUGAUTT against Ss18l2	3.25 (active)
GCUUUAAGUACUUUAACGCTT against Ncr1	1.04 (inactive)
GCUUUUGAUCCACAGAUUUTT against Prss33	0.372 (inactive)
GUACCUGAAUUGCUACCGATT against Ly6g5c	0.8 (inactive)
GGCUUGCAUCAAUAAAGAATT against Adam33	0.0554 (inactive)
GGCAAAUGUACUAAAAUGATT against Gpr34	0.764 (inactive)
GGAUCGAGUUUGGUGUAGATT against Usp10	-1.39 (inactive)
GCUUCACGAUUAAAACUAATT against Ltb4r1	0 (inactive)
GGAAAACACCUACCUGUGGTT against Slc25a3	-1.48 (inactive)
GGCUUGAUGGGCUUUUUGCTT against Ndufb8	0.285 (inactive)
AACUAGCAAUAUGAUGGAGTT against Chic1	-0.55 (inactive)
GUGCCUCUCAUCACUAUCUTT against Olfr571	0.501 (inactive)
GGAAGACCAAUAGUACUGCTT against Il1rn	-0.0282 (inactive)
GGGACUGUAAUACCAUGAUTT against Rnase10	0.0343 (inactive)
CCUUGAGCAAAUCACACAUTT against Stk32b	3.94 (active)
GGGUCAAAGAGAAAAAAGUTT against Hoxa13	-1.2 (inactive)
GGCCAGAAGAUUCCUAAAGTT against Gulp1	3.38 (active)
GGUUCCUACGAGUUCACUGTT against B130024G19Rik	-2.76 (active)

Sequence	z-score
CCCUGAAGUUUAUGCAACATT against Ttyh2	-3.02 (active)
GGAAACAAGAAGAACGAUGTT against Camk2a	1.47 (inactive)
GCCUGGAUACAAUUACCCUTT against Tc2n	-0.893 (inactive)
GGGCCUGAUCUACCUGUUUTT against Slc6a18	0.255 (inactive)
GGAUCCGUGAAUGUAGUCATT against Rapgef4	-0.793 (inactive)
GCCUGUACAUGACGGAAAGTT against Bag4	0.155 (inactive)
CCCAUGAUAAUGAAUUAGCTT against Olfr378	-0.537 (inactive)
GGAAAUAAAGUGAGUUUUGTT against Etaa1	4.95 (active)
GCUGAUUAGCCAUGUAAUUTT against Cebpg	-0.481 (inactive)
GGGAUGACUUGGAGUCUCUTT against Csnk1d	-0.0473 (inactive)
GGAGACAGAAUUCAAAACUTT against P2ry1	0.0725 (inactive)
GGCAGAAACGUGGACUAAATT against Mmp12	-1.29 (inactive)
GGAGAUUGAAGAGCUCCGATT against Cabp1	-0.0021 (inactive)
GGACAAGAGAACAACUAGUTT against Mrtfb	0.0162 (inactive)
GCAUGUGGAGAAGAUGAGGTT against Tas2r143	0.793 (inactive)
GGAAUUAUGAUGUAGACAGTT against Garre1	0.662 (inactive)
GGUUAAUUCCAACAAAGCATT against Orc4	-0.529 (inactive)
CCUCUGCUACUCUUAUUGUTT against Ttn	-0.523 (inactive)
GGAGAUAAUCCUUGUCACGTT against Whamm	0.592 (inactive)
GGCUUUCAAGCUAACUGAUTT against Sf3b2	-2.39 (active)
GGGAGCAAAUGUAAUUUAUTT against Tbpl1	0.842 (inactive)
CCAGAUGCUAUGCUAGGGATT against Clec4a1	-0.0541 (inactive)

Sequence	z-score
GGGACUUCAGACAGUUAUCTT against Ess2	1.69 (inactive)
GGACGUGAAGUGAAGUCAUTT against 1810009N02Rik	-0.626 (inactive)
GGGACCAGAACAAAGUGGUTT against Olfr487	0.474 (inactive)
GCAGACAGAGUUUUAACGUTT against Fancl	-0.381 (inactive)
GGCACCAAUUACAAGAAAATT against V1rg10	0.257 (inactive)
GGCCUAAUCGAAAUGUGGCTT against Trim12a	0.515 (inactive)
GGACAGUAUAGUGGAGAUCTT against Fgf22	1.66 (inactive)
GGCUUUUGGUCUGAGAUGCTT against Snf8	-2.04 (active)
CCCAAAACUUCGUUUGUGUTT against Vezf1	-0.973 (inactive)
GGAUCAGAGAAGGAAAAAATT against Hspa12a	-1.98 (inactive)
GGGUGUGAAAGUCAAUAAATT against 4930591A17Rik	1.02 (inactive)
GGACUUGUCCGCUCAUUGGTT against Usp54	-1.13 (inactive)
GGACCGCGUUCAAGAAGAATT against Cyp2c37	2.17 (active)
GGUAAAAGCUGUUUGAGAGTT against Smim3	-3.43 (active)
GGAUUCACAUUUCUAAAGCTT against Adcy8	1.31 (inactive)
GGUUUUGACAUCACAUUCUTT against Mtfr2	1.34 (inactive)
GGGCAGUCCGUUUCUUAACTT against Kptn	0.815 (inactive)
GCGAUGGUAUGUUGAAGGATT against 4930432E11Rik	0.639 (inactive)
CCCAAUAUGUUAGACCCUGTT against Slc16a8	0.448 (inactive)
GGCAUUCCAGAGAAAGCGUTT against F3	-1.33 (inactive)
GGAAAUCGAGCAAAAGACATT against Cep104	1.5 (inactive)
GGUCUCAGUUUCUCAGAAUTT against Siglece	-1.62 (inactive)

Sequence	z-score
CCACCCUUCUUCUAUCGAATT against Ybx2	-1.11 (inactive)
CCAAUCUUAGUCAUCCAUUTT against Foxo6	-2.27 (active)
GGGCAAUUAGUAAAGGCUATT against Eif2s3x	2.02 (active)
GGCACUCUUGUUGAAAUUCTT against H6pd	0.756 (inactive)
GCGAGAUGCCAACAAACUGTT against Pacs1	0.678 (inactive)
GGUCGCUACAAGAUGACUUTT against Hapln4	0.289 (inactive)
CGAUUGUCGGGUUUUGUUUTT against Nutf2	-2.53 (active)
GCUUGCUAAGAUUGAGUAUTT against Cerkl	-0.928 (inactive)
GGCAAUGCUGUCCUACUAUTT against Map2k5	-1.19 (inactive)
CCCGUCAAUACCACUUACCTT against Sidt2	2.19 (active)
CCUAGAUUCUGAAUUCGAATT against Pdzd8	-1.09 (inactive)
GGACUGUCCUCCAAUUUGCTT against Nat8f3	-2.6 (active)
GGAAAGUGAAAGUUAGUUUTT against Cbx6	0.244 (inactive)
GGUGUUCAGGAGAUGAUGCTT against Cdt1	0.0123 (inactive)
GGAUUGUCCACAUGGAACUTT against Ccl27a	-0.112 (inactive)
GGGAUGAAGUCCUGGAUAATT against Atp6v1g1	-0.953 (inactive)
GCAACCAUCGUAGCAGAUCTT against Aaas	1.54 (inactive)
CCAGUCAUUGUGCUUGUUATT against Sox12	0.929 (inactive)
CGGGAAACUUAGGUAUGAUTT against Olfr1009	-3.05 (active)
AAGAGCCAUUAAUCGAGAATT against Cklf	-0.0691 (inactive)
